Laboratory results reported in ChEMBL document CHEMBL4513146, “CO-ADD screening of Karazin Kharkiv National University (Ukraine) compounds”.
Results with a measured potency or affinity are listed apart.

Tests used:
Staphylococcus aureus = settings: Concentration 32 ug.mL-1;; ASSAY_TEST Inhibition of Bacterial Growth; detection method Absorption (OD600); MEDIA CAMHB; plate type 384well; NBS; CORNING #3640; time 18 hr
Escherichia coli = settings: Concentration 32 ug.mL-1;; ASSAY_TEST Inhibition of Bacterial Growth; detection method Absorption (OD600); MEDIA CAMHB; plate type 384well; NBS; CORNING #3640; time 18 hr

Question: Which results are given for `CC(=O)c1ccc(NC(=O)Cn2nc3c(SC4CCCCC4)nccn3c2=O)cc1`?
Answer: Inhibition (Staphylococcus aureus): 3.51%; Inhibition (Escherichia coli): -2.6%

Question: How did the Inhibition (Staphylococcus aureus) turn out when `Cc1ccc(C(=O)C(C)Sc2nnc3c(=O)n(-c4ccc(F)c(F)c4)ccn23)cc1C` (centres undefined) was run?
Answer: 19.73%

Question: And the Inhibition (Escherichia coli)?
Answer: 1.41%

Question: `Cc1cccc(C)c1NC(=O)Cn1nc2ccc(SCc3ccc(Cl)cc3)nn2c1=O` was tested. Which Inhibition (Staphylococcus aureus) did it give?
Answer: -3.66%

Question: What about the Inhibition (Escherichia coli) of the same compound?
Answer: -13.3%

Question: For `COC(=O)c1ccccc1NC(=O)Cn1nc2c3cc(-c4ccc(OC)cc4)nn3ccn2c1=O`, which Inhibition (Staphylococcus aureus) is on record?
Answer: 11.07%

Question: And the Inhibition (Escherichia coli)?
Answer: 4.87%

Question: For `O=C(Cn1nc2ccc(SCc3ccc(Cl)cc3)nn2c1=O)NC1CCCCC1`, which Inhibition (Staphylococcus aureus) is on record?
Answer: 0.02%

Question: And the Inhibition (Escherichia coli)?
Answer: -9.74%

Question: How did the Inhibition (Staphylococcus aureus) turn out when `CC(C)(C)S(=O)(=O)c1ccc2nn(CC(=O)Nc3ccc(Br)cc3)c(=O)n2n1` was run?
Answer: 3.67%

Question: What about the Inhibition (Escherichia coli) of the same compound?
Answer: -5.05%

Question: Which Inhibition (Staphylococcus aureus) does the source give for `COc1cccc(-c2nc(CSc3nc4ccccc4n4c(C)nnc34)c(C)o2)c1OC` here?
Answer: 2.75%

Question: And the Inhibition (Escherichia coli)?
Answer: -2.95%

Question: For `Cc1cc(C)cc(NC(=O)Cn2nc3ccc(SCc4ccc(Cl)cc4)nn3c2=O)c1`, which Inhibition (Staphylococcus aureus) is on record?
Answer: -7.67%

Question: And the Inhibition (Escherichia coli)?
Answer: -11.38%

Question: How did the Inhibition (Staphylococcus aureus) turn out when `CCCCOc1ccc(-c2cc3c4nnc(SCC(=O)Nc5ccccc5Cl)n4ccn3n2)cc1` was run?
Answer: 3.41%

Question: And the Inhibition (Escherichia coli)?
Answer: -3.41%

Question: With `COc1cccc(-c2noc(Cn3nc4ccc(-c5ccc(C)c(C)c5)nn4c3=O)n2)c1OC` as the compound, how does the Inhibition (Staphylococcus aureus) read?
Answer: 6.16%

Question: What about the Inhibition (Escherichia coli) of the same compound?
Answer: -3.11%

Question: With `CC(C)CCn1c(=O)c2ccc(C(=O)NC3CCCC3)cc2n2c(=S)[nH]nc12` as the compound, how does the Inhibition (Staphylococcus aureus) read?
Answer: -2%

Question: What about the Inhibition (Escherichia coli) of the same compound?
Answer: -7.9%

Question: `Cc1cc(C)c(NC(=O)Cn2nc3ccc(-c4ccc(C)c(C)c4)nn3c2=O)c(C)c1` was tested. Which Inhibition (Staphylococcus aureus) did it give?
Answer: -8.09%

Question: What about the Inhibition (Escherichia coli) of the same compound?
Answer: -15.6%

Question: What does the source list for `Cc1c(Cl)cccc1-n1ccn2c(=O)n(Cc3ccccc3Cl)nc2c1=O`?
Answer: Inhibition (Staphylococcus aureus): -12.86%; Inhibition (Escherichia coli): -11.83%

Question: How did the Inhibition (Staphylococcus aureus) turn out when `COC(=O)c1ccc(NC(=O)Cn2nc3ccc(S(=O)(=O)c4ccccc4)nn3c2=O)cc1` was run?
Answer: -1.97%

Question: And the Inhibition (Escherichia coli)?
Answer: -13.66%

Question: Which Inhibition (Staphylococcus aureus) does the source give for `O=c1c2sccc2n2c(=O)n(Cc3ccc(F)cc3)nc2n1Cc1cccs1` here?
Answer: 13.21%

Question: And the Inhibition (Escherichia coli)?
Answer: -2.41%

Question: How did the Inhibition (Staphylococcus aureus) turn out when `Cc1ccc(C)c(NC(=O)Cn2nc3c(SCc4ccc(Cl)cc4)nccn3c2=O)c1` was run?
Answer: 7.31%

Question: What about the Inhibition (Escherichia coli) of the same compound?
Answer: -3.74%

Question: For `Cc1ccc(-c2cc3c4nn(CC(=O)Nc5ccc(Br)cc5)c(=O)n4ccn3n2)cc1C`, which Inhibition (Staphylococcus aureus) is on record?
Answer: 0.82%

Question: And the Inhibition (Escherichia coli)?
Answer: -8.3%

Question: For `Cc1nnc2ccc(S(=O)(=O)N(Cc3cccc(F)c3)c3ccc(Cl)cc3)cn12`, which Inhibition (Staphylococcus aureus) is on record?
Answer: 9.42%

Question: And the Inhibition (Escherichia coli)?
Answer: -6.55%

Question: Which Inhibition (Staphylococcus aureus) does the source give for `COC(=O)c1sccc1NC(=O)Cn1nc2c(Oc3ccccc3)nc3ccccc3n2c1=O` here?
Answer: 9.09%

Question: And the Inhibition (Escherichia coli)?
Answer: 0.17%

Question: Which results are given for `Cc1ccc(-c2ccc3nn(CC(=O)NC4CCCCC4)c(=O)n3n2)cc1C`?
Answer: Inhibition (Staphylococcus aureus): 8.8%; Inhibition (Escherichia coli): 0.07%

Question: How did the Inhibition (Staphylococcus aureus) turn out when `CCc1nnc2c(SCC(=O)Nc3cc(Cl)ccc3C)nc3ccccc3n12` was run?
Answer: 13.83%

Question: And the Inhibition (Escherichia coli)?
Answer: -0.41%

Question: Which results are given for `Cc1ccc(Nc2cc(C)n3c(=O)n(Cc4cc(=O)n5ccccc5n4)nc3n2)cc1F`?
Answer: Inhibition (Staphylococcus aureus): 9.94%; Inhibition (Escherichia coli): -6.14%

Question: For `Cc1cccc(Oc2nc3ccccc3n3c(=O)n(CC(=O)NCc4ccco4)nc23)c1C`, which Inhibition (Staphylococcus aureus) is on record?
Answer: 3.87%

Question: What about the Inhibition (Escherichia coli) of the same compound?
Answer: -6.2%

Question: For `Cc1ccc(-c2ccc3nn(Cc4nc(-c5ccc(Cl)cc5)no4)c(=O)n3n2)cc1`, which Inhibition (Staphylococcus aureus) is on record?
Answer: 5.13%

Question: And the Inhibition (Escherichia coli)?
Answer: 0.55%

Question: With `COc1ccc(CNC(=O)CSc2nnc3c4cc(-c5ccc(C)cc5)nn4ccn23)cc1` as the compound, how does the Inhibition (Staphylococcus aureus) read?
Answer: 4.45%

Question: And the Inhibition (Escherichia coli)?
Answer: -3.09%

Question: Which results are given for `CCOc1ccc(C(=O)Cn2nc3n(CCC(C)C)c(=O)c4sccc4n3c2=O)cc1`?
Answer: Inhibition (Staphylococcus aureus): 6.67%; Inhibition (Escherichia coli): 3.25%

Question: For `O=C(CSc1nnc2c(=O)n(Cc3ccc(F)cc3)ccn12)NC1CCCC1`, which Inhibition (Staphylococcus aureus) is on record?
Answer: 13.37%

Question: What about the Inhibition (Escherichia coli) of the same compound?
Answer: -4.53%

Question: `COc1ccc(CNC(=O)Cn2nc3c(N4CCN(c5ccccc5C)CC4)nccn3c2=O)cc1` was tested. Which Inhibition (Staphylococcus aureus) did it give?
Answer: 6.39%

Question: And the Inhibition (Escherichia coli)?
Answer: -3.43%

Question: Which Inhibition (Staphylococcus aureus) does the source give for `CCc1nnc2c(S(=O)(=O)N(Cc3ccccc3F)c3ccc(F)cc3)cccn12` here?
Answer: 1.79%

Question: What about the Inhibition (Escherichia coli) of the same compound?
Answer: -1.76%

Question: What does the source list for `COc1ccc(N2CCN(C(=O)Cn3nc4c(Oc5cccc(C)c5C)nccn4c3=O)CC2)cc1`?
Answer: Inhibition (Staphylococcus aureus): 7.43%; Inhibition (Escherichia coli): -1.11%

Question: For `Cc1ccc(Cl)cc1NC(=O)Cn1nc2c3c4c(sc3ncn2c1=O)CCCCC4`, which Inhibition (Staphylococcus aureus) is on record?
Answer: 5.6%

Question: And the Inhibition (Escherichia coli)?
Answer: -1.7%

Question: Which results are given for `Cc1cc2nn(CC(=O)Nc3cccc(C)c3C)c(=O)n2c(Nc2ccc(F)c(C)c2)n1`?
Answer: Inhibition (Staphylococcus aureus): 2.54%; Inhibition (Escherichia coli): -7.8%
